Screening results: PubChem, several laboratories
A selection: hits, their analogues and other compounds. The true share with any hit is near 3%.
TROY signal inh: inhibitors of TROY-dependent NF-kB signaling. Q293 LMP1-TROYcd NF-kB luciferase reporter, 4 h. hit rate 0.98% among 360,000. inhibition, % at 10 µM;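 active = compounds whose plate-normalised and pattern-corrected inhibition of the luciferase reporter signal at the single screening dose is 50% or more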
TWEAK-Fn14 inh: blocks TWEAK-Fn14 interaction in a reporter cell assay. TWEAK-stimulated Fn14 reporter cells, luciferase luminescence, 8 h. inhibition, % at 10 µM. hit rate 2% among 360,000. AID 1159606; in the data active = inhibition above about 50%
TRPM1 prom inh: reduces MITF-dependent TRPM1 promoter luciferase signal; SK-MEL-5 TRPM1 promoter luciferase, 24 h; inhibition, % at 12.5 µM; hit rate 0.83% among 330,000; AID 488899;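 active = mean inhibition across replicates of 60% or more, whatever share of single replicates reaches that level; inconclusive = some that reach 60%, reason not given; inactive = mean inhibition across replicates below 60%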
EBV LMP1 NFkB: inhibitors of Epstein-Barr LMP1-induced NF-kappaB reporter; LMP1-induced NF-kappaB luciferase reporter cells, luminescence; inhibition, % at 12.5 µM; hit rate 0.69% among 350,000; AID 504558; in the data active = inhibition above about 41%; inconclusive = no clear call, values can overlap the other calls;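 also: 0% = neutral control wells and 100% = reference inhibitor control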
LGR2 antag: blocks bursicon-induced cAMP signaling via Drosophila LGR2. inhibition, % at 9.99 µM. HEK293 LGR2, CRE-luciferase, bursicon-stimulated, 4 h. hit rate 0.35% among 380,000;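 active = drop in luminescence signal, shown as inhibition above about 50% in the replicate tests, limit read from the data, passing the limit was not always enough; inconclusive = probably only some replicates passing the limit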;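 also: agonist challenge used bursicon conditioned medium at about half maximal strength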
MITF act: MITF TRPM1 promoter activation in melanoma cells. SK-MEL-5 TRPM1-promoter luciferase, 24 h; % of positive control, neutral wells = 0. activation, % at 12.5 µM. hit rate 0.75% among 300,000. AID 588334;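 active = mean activation of at least 80% with every replicate also reaching 80%; inconclusive = mean reaches 80% but some replicate falls short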;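 also: 0% = neutral control wells and 100% = parthenolide positive control wells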
* marks the source's active call; other numbers are inactive results; u = inconclusive; x = not tested or not shown.

SMILES | TROY signal inh | TWEAK-Fn14 inh | TRPM1 prom inh | EBV LMP1 NFkB | LGR2 antag | MITF act
C[C@@H](NC(=O)[C@H]1[C@H](CO)[C@H]2Cn3c(ccc(-c4cccnc4)c3=O)[C@@H]1N2C)c1ccccc1 | x | x | x | x | -20 | x
COc1ccc(S(=O)(=O)N(C)C[C@@H]2OCCCC[C@H](C)Oc3ccc(NC(=O)CCCN(C)C)cc3C(=O)N([C@H](C)CO)C[C@@H]2C)cc1 | x | x | x | x | 6 | x
O=C(NC[C@@H]1[C@@H](c2ccccc2)[C@H](CO)N1Cc1cccnc1)c1ccccn1 | x | x | x | x | -6 | x
O=C(C[C@H]1C[C@H]2c3cc(NC(=O)c4cccnc4)ccc3O[C@H]2[C@H](CO)O1)NCc1ccncc1 | x | x | x | x | 2 | x
Cc1cc(C)c(OCC(=O)Nc2ccc(NC(=O)c3ccco3)cc2)c([N+](=O)[O-])c1 | -15 | -1 | -6 | 2 | 6 | 8
Cc1ccc(CN2C(=O)CCC2C(=O)NCCCN2CCC(C)CC2)cc1 (stereo unspecified) | 13 | -18 | -6 | 50* | x | 11
CC/C=C\[C@H](O)[C@H](O)C1=C(C)C(=O)[C@]2(O1)C(=O)N[C@@](OC)(C(=O)c1ccccc1)C2O (stereo partly specified) | 46 | 69* | -2 | 0 | 26 | 1
CCN(CC(=O)Nc1ccc(NC(C)=O)cc1)C(=O)c1cccnc1Sc1ccc(C)c(C)c1 | -8 | -14 | 3 | 41* | 5 | -5
COc1ccccc1CNc1nc(NCc2ccccc2)nc2ccsc12 | 50* | 0 | x | x | 33 | x
O=C(Nc1ccncc1)c1c(F)c(F)c(F)c(F)c1F | 4 | 9 | 8 | -4 | 4 | -6
CCOc1ccccc1N1CCN(C(=O)c2cc(S(=O)(=O)N3CCCCC3)ccc2C)CC1 | 6 | 8 | 5 | -6 | 15 | -1
O=C(C[C@@H]1C=C[C@@H](NC(=O)Nc2ccccc2F)[C@H](CO)O1)NCc1ccc(F)cc1 | x | x | x | x | -40 | x
COc1cccc(-c2nnc3n2N=C(C(C)(C)C)CS3)c1 | 64* | 92* | u | 65* | x | -61
O=C(Nc1ccc2c(c1)OCCO2)c1cccc2nc3ccccc3nc12 | 5 | 19 | 73* | -8 | x | -72
Cc1ccc(-n2nnc3c(=O)n(CC(=O)NCc4ccco4)cnc32)cc1 | -18 | 3 | x | -2 | -1 | x
COc1cccc(/C=N/NC(=O)c2ccc3nc[nH]c3c2)c1O | -15 | -15 | 5 | 14 | 14 | -4
CC(=O)c1ccc(Nc2nc(N3CCOCC3)nc(N3CCOCC3)n2)cc1 | -45 | 83* | -27 | -6 | -15 | 28
Cc1noc(C)c1NC(=O)N[C@H]1C=C[C@@H](CC(=O)N2CCN(C)CC2)O[C@@H]1CO | x | x | x | x | 14 | x
C[C@@H]1CCCCO[C@@H](CN(C)Cc2ccc(C(=O)O)cc2)[C@H](C)CN([C@H](C)CO)C(=O)c2cc(NS(=O)(=O)c3ccccc3)ccc2O1 | x | x | x | x | 10 | x
COc1ccc2c3c(n(C)c2c1)[C@H](CO)N(C(=O)c1ccncc1)CC31CCN(C(C)=O)CC1 | x | x | x | x | 11 | x
Cc1cc(C)n2c(Nc3ccc4c(c3)OCCO4)c(-c3cc4ccccc4o3)nc2n1 | 85* | 97* | x | x | 92* | x
O=C1C(Cl)=C(N2CCOCC2)C(=O)N1c1ccccc1F | 6 | 70* | 13 | 9 | -8 | -12
Cc1cc(C(=O)COC(=O)c2cc(O)c3ccccc3c2O)c(C)n1CC1CCCO1 (stereo unspecified) | -16 | 79* | u | 1 | x | -62
O=[N+]([O-])c1ccc2nc(C3CCCCC3)[nH]c2c1 | -15 | -46 | -15 | -4 | -18 | x
O=C(C[C@H]1CC[C@H]2[C@@H](COC[C@@H](O)CN2CC2CC2)O1)NCc1ccc(Cl)cc1 | x | x | x | x | -7 | x
SMILES | TROY signal inh | TWEAK-Fn14 inh | TRPM1 prom inh | EBV LMP1 NFkB | LGR2 antag | MITF act
Cc1ccc2nc(-c3cccc(S(=O)(=O)N4CCCC4)c3)cn2c1 | -9 | -1 | -25 | -8 | 0 | 29
Cc1noc(C)c1S(=O)(=O)Nc1cccc2c1O[C@@H](CN(C)CC1CC1)[C@@H](C)CN([C@@H](C)CO)C2=O | x | x | x | x | -6 | x
Cc1noc(C)c1NC(=O)Nc1ccc2c(c1)CC(=O)N([C@H](C)CO)C[C@H](C)[C@H](CN(C)S(=O)(=O)c1c(C)noc1C)O2 | x | x | x | x | -10 | x
COc1ccc(S(=O)(=O)N(C)C[C@H]2Oc3c(NC(=O)NC(C)C)cccc3C(=O)N([C@H](C)CO)C[C@H]2C)cc1 | x | x | x | x | 3 | x
Cc1ccc(CS(=O)(=O)c2ncc(Cl)c(C(=O)Nc3ccc(OC(F)F)cc3)n2)cc1 | 79* | 83* | 81* | u | -32 | -82
Cc1cc(C(=O)COC(=O)c2ccccc2NCCO)c(C)n1CC1CCCO1 (stereo unspecified) | 40 | 62* | 13 | 5 | 12 | -14
COc1ccc(CCNC(=O)c2cc3cc(F)ccc3nc2C)cc1OC | 15 | 51* | 8 | 10 | 5 | -7
O=C(Nc1ccc(F)cc1Cl)c1ccc2c(=O)n3c(nc2c1)CCC3 | -48 | -6 | -100 | -22 | -74 | 102*
CCOC(=O)c1c(NC(=O)CSc2nnc(-c3c[nH]c4ccccc34)n2CCOC)sc2c1CCCCC2 | 3 | 53* | x | 3 | 28 | x
CCOc1ccc(-n2c(C)c(C(=O)O)c3cc(OC)ccc32)cc1 | -15 | 40 | -12 | 2 | 9 | 14
Cn1nnnc1Sc1ncnc2scc(-c3ccc(-c4ccccc4)cc3)c12 | 4 | 78* | 11 | 28 | 10 | -13
CCCN(C)C[C@H]1OCCCC[C@@H](C)Oc2ccc(NS(=O)(=O)c3ccc(C)cc3)cc2C(=O)N([C@H](C)CO)C[C@H]1C | x | x | x | x | 14 | x
Cc1ccc(N=c2oc3cc(O)ccc3cc2C(N)=O)cc1 | 34 | 61* | -34 | 0 | x | 42
CCCC(=O)Nc1ccc2oc(-c3cncc(Br)c3)nc2c1 | -50 | -13 | -98 | -35 | -63 | 97*
O=C(Nc1ccc(F)cc1)C(c1cc2ccccc2o1)N1CCN(c2cccc(C(F)(F)F)n2)CC1 (stereo unspecified) | x | x | x | x | -8 | x
CC(=O)Nc1ccc(Nc2nc(C)c([N+](=O)[O-])c(Nc3ccccc3)n2)cc1 | 53* | 67* | 43 | 32 | 2 | -43
CO[C@@H]1CN(C)C(=O)c2cc(NC(=O)Cc3ccccc3)ccc2OC[C@H](C)N(C(C)=O)C[C@H]1C | x | x | x | x | 3 | x
COC(=O)c1cc(CNC(=O)c2sccc2-c2ccccc2)ccc1OC | -7 | -2 | 8 | 3 | 1 | -9
S=C(NCCc1ccc(Cl)cc1)NC1CCCCC1 | -55 | -43 | -86 | -18 | -71 | 89*
CCCCCCOc1ccc(/C(C)=N/NC2=NCCN2)cc1[N+](=O)[O-] | 6 | -50 | 34 | -39 | -10 | -33
Oc1c(Cl)cc(Cl)cc1C1=NNC(c2ccc(Cl)cc2)C1 (stereo unspecified) | 9 | -16 | -3 | 49* | x | 2
O=C(NC(=S)Nn1cnnc1)c1ccccc1Cl | 10 | -8 | 13 | -8 | 10 | -12
COC(=O)c1cc2c(n1S(=O)(=O)c1ccc(C)cc1)C(=O)C(=O)c1[nH]cc(C(=O)OCc3ccccc3)c1-2 | 65* | 103* | 108* | 88* | x | x
CO[C@@H]1CN(C)C(=O)c2cc(NC(=O)c3cc(C)on3)ccc2OC[C@H](C)N(C(C)=O)C[C@@H]1C | x | x | x | x | -6 | x
CCn1cc(C(=O)NCc2ccccc2)c(=O)c2cc(F)c(N3CCN(C(=O)c4ccco4)CC3)cc21 | 36 | 68* | 46 | 1 | x | -44
COc1ccc2cc3c(N)nn(C(=O)C4CCC(C(C)(C)C)CC4)c3nc2c1 (stereo unspecified) | 55* | 90* | x | 75* | 12 | x
